Shown are actives, neighbours in structure and some others; about 0.68% of the full set was active somewhere.
Mtb hypoxia inh: PubChem AID 1159583; actives 0.1% (n = 300,000); fluorescence inhibition, % (no concentration beside the values); M. tuberculosis hypoxia-regulated fluorescent reporter, fluorescence; in the data active = fluorescence inhibition mostly above about 23%, no sharp cut-off; inactive = mostly below about 17%
Sa ugtP lethal: growth inhibition of ugtP-null S. aureus, primary screen, RN4220 ugtP deletion, OD600. growth inhibition, % (test concentration not listed). 16 h. actives 0.54% (n = 330,000); in the data active = growth inhibition above about 68%;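 note: plate controls were untreated wells for no effect and antibiotic for full effect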
Sa RN4220 lethal: growth inhibition of S. aureus RN4220, primary screen, OD600. inhibition, % (no concentration beside the values). actives 0.33% (n = 330,000). 16 h; in the data active = inhibition above about 85%;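 note: plate controls were untreated cells for no effect and reference antibiotic for full effect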
* = called active by the depositor; · = no result given.

SMILES	Mtb hypoxia inh	Sa ugtP lethal	Sa RN4220 lethal
CC(=CC(NP(=O)(c1ccccc1)c1ccccc1)c1ccccc1)CO[Si](c1ccccc1)(c1ccccc1)C(C)(C)C (stereo not given)	8	3	4
COc1ccc(-c2nc(N3CCN(C)CC3)sc2-c2ccc(OC)cc2)cc1	-3	99*	-4
C=CCN1c2ccccc2[C@]23CC(C(=O)OC)N(C(=O)C4CCC4)C2=NC(C(=O)OC)=C(C(=O)OC)C13 (stereo not given in full)	-1	-8	-5
CN1C(=O)C2C(C=Cc3ccccc3)N3C(=O)CN(Cc4ccc(-c5ccccc5)cc4)C(=O)[C@@]3(C)C2C1=O (stereo not given in full)	11	3	6
C=CCC(CC(=O)N(CCO)Cc1ccccc1)C(=O)NCCOC(=O)C(CC=C)CC(=O)OC(C)(C)C (stereo not given)	6	5	7
CCOc1ccc(NC(=O)c2ccc(NC(=O)c3cn4c5c(c(N6CCN(C)CC6)c(F)cc5c3=O)OCC4C)cc2)cc1 (stereo not given)	·	98*	98*
COc1cc(-c2noc(C)c2C=Cc2cccc([N+](=O)[O-])c2)cc(OC)c1OC	3	2	9
CCCCN(CC)S(=O)(=O)c1ccc(C(=O)Nc2nnc(CSC)o2)cc1	5	17	47
O=C(NN=Cc1cc([N+](=O)[O-])ccc1O)c1ccncc1	14	75	86*
CCOc1ccccc1CNS(=O)(=O)c1ccc2[nH]c(=O)sc2c1	·	46	4
N#CC(=Cc1ccc(O)c([N+](=O)[O-])c1)c1nc2ccccc2s1	·	97*	96*
CCCCCCCCCCCCN1C(CC(C)=O)c2cc(F)ccc2S1(=O)=O (stereo not given)	20	8	-5
CCCCN(CC)S(=O)(=O)c1ccc(C(=O)Nc2nnc(-c3ccccc3Cl)o2)cc1	-3	100*	100*
Cc1onc(-c2ccccc2Cl)c1C(=O)NC1CCCCCC1	1	1	3
CC(=Cc1ccccc1)C(=O)NCc1ccco1	·	4	7
CC1CN=C(N(C)C)N1CC1CCC(C(C)(C)C)CC1 (stereo not given)	11	-1	-2
CCOC(=O)c1oc2ccc(Br)cc2c1NC(=O)CN1CCN(C)CC1	·	91*	1
CC(=O)n1cc(C2C=C(C(=O)N3CCOCC3)OC(OCCCCO)C2)c2ccccc21 (stereo not given)	5	3	7
O=C1NC(Cc2cn(S(=O)(=O)c3ccc([N+](=O)[O-])cc3)c3ccccc23)C(=O)NC1Cc1ccccc1 (stereo not given)	6	6	5
CCCCCCCC#Cc1ccccc1C=NS(=O)c1ccc(C)cc1 (stereo not given)	5	99*	-2
COC(=O)c1oc2ccc(Br)cc2c1NC(=O)CCN1CCOCC1	-3	-8	2
O=c1c2ccccc2sn1-c1ccccc1	8	94*	84
Cc1onc(-c2ccccc2Cl)c1C(=O)NC1C(=O)N2C1SC(C)(C)C2C(=O)O (stereo not given)	6	100*	99*
CC(C)(C)/C(O)=C/c1nc2ccccc2oc1=O	·	-8	5
Cc1nnc(SCC2=C(C(=O)O)N3C(=O)C(NC(=O)Cn4nc(C(F)F)cc4C)C3SC2)s1 (stereo not given)	·	101*	100*
SMILES	Mtb hypoxia inh	Sa ugtP lethal	Sa RN4220 lethal
COc1ccccc1NC(=S)NN=Cc1cccc(C)c1	·	12	7
O=C(NN=Cc1ccco1)c1cc(-c2ccc(Cl)cc2)n[nH]1	6	-4	4
COC(C)(C)C(O)COc1c2ccoc2cc2oc(=O)ccc12 (stereo not given)	-1	2	6
CON/C=C(\C=Nc1ccccc1)c1ncc(C(F)(F)F)cc1Cl	4	96*	-1
CC(C)(C)OC(=O)C(NC(=O)OCc1ccccc1)c1ccccc1 (stereo not given)	3	1	1
CNC(=O)N(O)C1N(N=Cc2cc(Br)ccc2O)C(=S)SC1(C)C (stereo not given)	1	18	9
CCC[C@@H](CN1CCC[C@H]1CN1C(N)=NC[C@H]1C(C)C)N1C[C@@H]([C@H](C)CC)N(CCCC2CCCC2)C1=N	11	-7	-4
CC(c1ccccc1)N1C(=O)c2ccc(C(=O)Nc3ccccc3C(=O)O)cc2C1=O (stereo not given)	9	7	29
CC(=CC1CCCCC1)C(NC(=O)c1ccc(C(F)(F)F)cc1)c1ccc(-c2ccccc2)cc1 (stereo not given)	15	5	-1
CN1C(=O)C2C[C@@]3([C@@]45CC6C(=O)N(C)C(Cc7ccccc7)C(=O)N6C4Nc4ccccc45)c4ccccc4NC3N2C(=O)C1Cc1ccccc1 (stereo not given in full)	8	6	7
CCCC1CCC(c2ccc(C(N)=O)cc2)CC1 (stereo not given)	·	26	14
Cc1cccc(C=NNC(=O)c2ccc(NC(=O)c3ccccc3C)cc2)n1	11	3	-2
Oc1ccc(C=NNc2ccnc3cc(Cl)ccc23)cc1O	15	3	5
O=C(c1ccc(NC(=S)Nc2ccc(Cl)c(Cl)c2)cc1)N1CCCC1	4	100*	101*
O=C(CCN1C(=O)C2C3C=CC(C4CC34)C2C1=O)Oc1ccc(Br)cc1 (stereo not given)	-5	-5	3
CC(Nc1n[nH]c(=O)[nH]c1=O)C(=O)NN=Cc1cccs1 (stereo not given)	-6	-11	-7
O=C(NN=Cc1ccc(OCc2ccccc2)cc1)c1ccc(O)cc1	0	6	32
CSc1nc(Cl)c(Cc2ccc(OCC(C)C)cc2)c(N2CCOCC2)n1	2	94*	-3
CNCC(CC1CCCCC1)NCC(CC(C)C)NCCc1cccc(C(F)(F)F)c1 (stereo not given)	·	86	89*
CSc1nc(N2CCOCC2)c2c3c(sc2n1)CCCC3	·	4	2
Cc1nc(SCc2ccccc2F)c2oc3ccccc3c2n1	40*	9	8
CCCCC1NC(=S)N(C2CCCCC2)C1=O (stereo not given)	2	89*	5
O=S1(=O)CCOCC(CC2CCCCC2)N1Cc1cccc(F)c1 (stereo not given)	21	23	14
CCCCN(CCCC)C(=O)c1cn(CC)c2cc(N3CCN(C)CC3)c(F)cc2c1=O	5	97*	93*
C#CCOCCOCCOCCNc1nc(N2CCN(C(=O)C(CCCCN)n3cc(CN)nn3)CC2)nc(N2CCN(C(=O)C(CCCN=C(N)N)n3cc(C(N)C(C)CC)nn3)CC2)n1 (stereo not given)	25	3	5
Cc1cc(C)cc(Oc2ccccc2C=NO)c1	·	87*	-3
CCCCOc1ccc(CN2CCCCC2)cc1	-5	4	6
COC(=O)c1ccc(C=NNC(=O)CC(=O)NCCc2ccccc2)cc1	-8	2	-2
COc1cccc(C2C(C(=O)c3cc4ccccc4o3)=C(O)C(=O)N2c2cc(C)on2)c1 (stereo not given)	-9	61	31
O=C1C(Cc2ccccc2)NCC=CCC(c2ccc(Cl)cc2)N1Cc1ccc(Cl)cc1 (stereo not given)	20	2	22

Bioassay records as filed in PubChem BioAssay.
